Data reported in PubChem BioAssay AID2690 (NMMLSC, 2010).
Screen size: about 330,000 compounds; about 590 (0.18%) were called active.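 The calls were made as follows: active = superoxide response under a set limit, about three screen SD below normal (cut at about 65% in these data); inactive = the rest.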 The list comes from a sample in which actives are over-represented; it also holds similar structures and randomly drawn compounds.

Assay: yeast aging ROS inhibitors as calorie-restriction mimetics – HTS, primary screen (AID 2690);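 also: yeast aged for seven days with compound at 30 °C before DHE staining; 100% = average MFI of all compound-treated wells on the plate with controls excluded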
Conditions: S. cerevisiae aged cells, superoxide DHE fluorescence; at 10 µM; hits give low values

| Compound | superoxide response (% of plate mean) |
| --- | --- |
| O=C(CCc1ccccc1)Nc1ccc(NC(=O)C2CCCCC2)nc1 | 91.3% (inactive) |
| Cc1ccc(-c2cc(C(=O)NC3CCN(Cc4ccccc4)CC3)c3ccccc3n2)cc1 | 107% (inactive) |
| O=C(Cn1nnc(-c2ccccc2)n1)N/N=C/c1ccc(-c2ccc(Cl)cc2)o1 | 92.1% (inactive) |
| COc1ccc(CCNC(=O)Cc2ccc(C)cc2)cc1OC | 102% (inactive) |
| O=C(Nc1ccc(Cl)c(Cl)c1)c1ccccc1NC(=O)C1CC=CCC1C(=O)O (stereo not drawn) | 128% (inactive) |
| CC(C)=NN1C(=O)c2ccccc2NC1(C)C | 102% (inactive) |
| Cc1ccc(S(=O)(=O)NCCC(=O)NC2CCN(Cc3ccccc3)CC2)cc1 | 93% (inactive) |
| C/C(=N\NS(=O)(=O)c1cccc([N+](=O)[O-])c1)c1cc2ccccc2o1 | 107% (inactive) |
| CC(C)(C)NC(=O)COc1ccc(CNc2ccc3[nH]c(=O)[nH]c3c2)cc1 | 60.8% (active) |
| Cc1cccc(OCC(=O)OCC(=O)Nc2ccc(Cl)cn2)c1 | 99.9% (inactive) |
| CC1(C)CC[C@@]2(C(=O)O)C(C1)C1=CCC3[C@@]4(C)CC[C@H](O)C(C)(C)C4CC[C@@]3(C)[C@]1(C)C[C@H]2O (stereo partly drawn) | 88% (inactive) |
| CCOC(=O)C1=CN(Cc2ccc(Br)cc2)S(=O)(=O)N(C)C1C (stereo not drawn) | 105% (inactive) |
| Cn1c(CSCC(=O)Nc2ccccc2)nnc1SCc1ccccc1 | 118% (inactive) |
| Clc1nc(NC2CCCC2)nc(N2CCOCC2)n1 | 104% (inactive) |
| CCc1ccccc1NC(=O)NCCN1CCCCC1 | 92.8% (inactive) |
| O=S(=O)(N1CCOCC1)N1CCN(c2ccccc2F)CC1 | 90.5% (inactive) |
| Cc1ccc(S(=O)(=O)N(CC(=O)NCc2ccco2)c2ccccc2C)cc1 | 111% (inactive) |
| Nc1nnn(CC(=O)N/N=C/c2ccccc2)n1 | 65% (active) |
| CCc1ccccc1NC(=O)CN(C)C(=O)c1cc(C2CC2)nn1-c1ccccc1 | 117% (inactive) |
| COc1cc(-c2c(-c3ccc4c(c3)OCO4)noc2C)ccc1F | 94.1% (inactive) |
| NS(=O)(=O)c1ccc(CCNC(=O)CN2C(=O)c3ccccc3S2(=O)=O)cc1 | 111% (inactive) |
| Cc1cc(F)ccc1S(=O)(=O)Nc1ncnc2scc(-c3ccc(F)cc3)c12 | 103% (inactive) |
| O=C(O)C1CCN(S(=O)(=O)N2CCOCC2)CC1 | 126% (inactive) |
| Cc1ccc2cccc(S(=O)(=O)N3CCN(c4ccccc4F)CC3)c2n1 | 61.4% (active) |

| Compound | superoxide response (% of plate mean) |
| --- | --- |
| Cc1c(NC(=O)CN(C)CC(=O)Nc2ccc(F)c(F)c2F)c(=O)n(-c2ccccc2)n1C | 91.2% (inactive) |
| O=[N+]([O-])c1ccc2c(c1)Nc1nc3ccccc3nc1N2 | 61.2% (active) |
| Cc1cccc(CN2CCC(CNC(=O)Nc3ccc(F)c(Cl)c3)CC2)c1 | 92.6% (inactive) |
| COc1ccc(/C=C/CN2CCCC(C(=O)c3cc(F)ccc3F)C2)cc1 (stereo not drawn) | 100% (inactive) |
| CCc1ccccc1N(CC(=O)NCC1CCCO1)C(=O)CCC(=O)Nc1nccs1 (stereo not drawn) | 88% (inactive) |
| Cc1ccc(NC(=O)Cn2nc(C)c3ccccc3c2=O)c(C)c1 | 54.4% (active) |
| CC(C)Oc1ccc(C(=O)Nc2cc(=O)n(C)c(=O)n2C)cc1 | 99.9% (inactive) |
| O=C(NC1CCC(O)CC1)c1ccc(S(=O)(=O)NCc2ccco2)cc1 (stereo not drawn) | 102% (inactive) |
| COc1ccc(C(=O)Nc2ccc(C3(C#N)CCCC3)cc2)cc1OC | 87.6% (inactive) |
| COC1=CCC2([N+](=O)[O-])CN(CC(=O)O)CC1([N+](=O)[O-])C2 (stereo not drawn) | 98.8% (inactive) |
| Cc1ccc(C(=O)O)cc1-c1ccc(/C=C2\SC(=O)N(CC(=O)Nc3ccc4c(c3)OCO4)C2=O)o1 | 114% (inactive) |
| COc1ccc(-c2c(-c3cc(OC)cc(OC)c3)n(C)c3ccc(-c4ccn[nH]4)cc23)cc1 | 87% (inactive) |
| Cc1cc(=O)n(C)c(=O)n1CCCNc1ccccc1 | 84.6% (inactive) |
| CNC(=O)c1cccc2nc3ccccc3nc12 | 47% (active) |
| COc1ccc(OCCCC(=O)OC(C)C(=O)Nc2ccccc2[N+](=O)[O-])cc1 (stereo not drawn) | 95.2% (inactive) |
| O=[N+]([O-])/C(N=Nc1ccccc1)=N\Nc1ccccc1 | 102% (inactive) |
| CCN(CC)N=Nc1cccc(NC(C)=O)c1 | 96.8% (inactive) |
| Cc1ccc(-c2nc(CS(=O)CC(=O)N3CCN(c4ncccn4)CC3)c(C)o2)cc1 (stereo not drawn) | 63.9% (active) |
| COc1ccc(CNC(=O)C2CC(c3ccc(C(F)(F)F)cc3)=NO2)cc1 (stereo not drawn) | 103% (inactive) |
| Cc1ccccc1NC(=O)NCC1CCN(Cc2cccc(Cl)c2)CC1 | 36.3% (active) |
| Cc1c(NC(=O)c2coc(=O)c(Br)c2)c(=O)n(-c2ccccc2)n1C | 96.5% (inactive) |
| CCNC(=S)Nc1cccc(Cl)c1C | 97.2% (inactive) |
| CC(=O)C[C@H](O)CC(=O)[C@@H]1OC(=O)[C@@H](C)C/C=C\Cc2ccccc21 | 89.8% (inactive) |
| COc1cc(NC(=O)C2=C(C)OCCS2)c(Cl)cc1C(=O)NCCN1CCN(C)CC1 | 99.2% (inactive) |
